Measured values as given in PubChem BioAssay (NCI).
About 79,000 compounds went through this panel and 15% of them were active in at least one assay; those are over-represented in the sample as a whole. Activity calls are given as the source filed them. No stated cut-off is given here; in the data, active means growth inhibition above about 70%; inactive means the rest. Where a SMILES comes first, the peptide text is derived from it. [ ]: non-standard residue; d: D form. ξ: configuration not given here. ξV = CC(C)C(N)C(=O)O

Assay: NCI Yeast Anticancer Drug Screen. Data for the bub3 strain (AID 167)
Details: S. cerevisiae bub3 mutant strain, at 50.0 µM, hits give high values
Description: Growth inhibition of yeast strains with defined genetic alterations is measured as a screen for potential anti-cancer activity. Selected strains with alterations in DNA damage repair or cell cycle control were exposed to compounds and growth inhibition was measured relative to vehicle treated controls. The strain used in this assay is bub3

| Structure (SMILES) | growth inhibition |
| --- | --- |
| COc1cccc2c1CCC1(O)OC(=O)CC21 (stereo not given) | -6.5% (inactive) |
| O=CNCCNC=O | 0.65% (inactive) |
| CCOC(=O)OC1CC2CC(OC(=O)OCC)c3cccc(Br)c3C2c2ccccc21 (stereo not given) | -5.3% (inactive) |
| COc1ccc2cc3n(cc-2c1=O)CCc1cc2c(cc1-3)OCO2 | -6.65% (inactive) |
| CCCC(C)(O)C(C)(C)C (stereo not given) | 28.8% (inactive) |
| CCOC(=O)C(C#N)(CCC#N)CCC#N | 9.4% (inactive) |
| O=C1/C(=C2\CCc3ccccc32)Cc2ccccc21 | 34.6% (inactive) |
| NC(=O)CS(=O)Cc1cccc(Br)c1 (stereo not given) | -1.5% (inactive) |
| CC(=O)N(C)c1ccc(NC(=O)Nc2c(C)cccc2C)cc1 | 19.6% (inactive) |
| CCN(CC)CC#CCOc1ccc(/C=C/c2ccccn2)cc1 | 5.65% (inactive) |
| O=C(Nc1cc(Br)c2cccc3c2c1CC3)c1ccccc1 | 14.3% (inactive) |
| Clc1ccc(C2SCCS2)c(Cl)c1 | 33.8% (inactive) |
| Cc1ccc(NC(=O)C(=O)C2NC(=S)NC2=O)c([N+](=O)[O-])c1 (stereo not given) | 5.6% (inactive) |
| CC(C)C(N)C(=O)NCC(=O)NCC(=O)O (stereo not drawn) (H-[ξV]-Gly-Gly-OH) | -28.8% (inactive) |
| CC1=C/C(=N\NC(N)=S)C(C(O)(C(F)(F)F)C(F)(F)F)C(C)(C)C1 (stereo not given) | 41.5% (inactive) |
| CC(=O)c1cc2c(Br)cccc2oc1=O | -42.9% (inactive) |
| CCOP(=O)(O)C1CC2C3CC=C4CC(O)CCC4(C)C3CCC2(C)C1C(C)=O (stereo not given) | -2% (inactive) |
| C=CCC1=C(C)C[C@@H]2CCC(=O)C=C12 | -13% (inactive) |
| Cc1nc(C(=O)N=C(N)N)c(N)nc1-c1ccccc1 | -4.8% (inactive) |
| CCCC(=O)OC1C(CO)OC(n2cc(F)c(=O)[nH]c2=O)C1F (stereo not given) | 3.75% (inactive) |

| Structure (SMILES) | growth inhibition |
| --- | --- |
| CC(C)(C)C(=O)C(=O)O | -8.5% (inactive) |
| CCN=C(NCC)N(CC)CC | 25.3% (inactive) |
| C=C1C(=O)O[C@H]2[C@H]1[C@H](OC(=O)/C(C)=C\C)CC(=C)[C@@H]1[C@H](O)[C@H]3O[C@@]3(C)[C@@]12O | -5.95% (inactive) |
| c1ccc(Oc2ccccc2-c2ccccc2)cc1 | -23.1% (inactive) |
| C/C(=N/NC(=S)N1CCCCC1)c1ccccc1O | -10.6% (inactive) |
| CC(=O)Oc1ccc(C(C)(C)C)cc1C | 0.35% (inactive) |
| CCCCOC(=O)C(=O)/C(=C\n1c(=S)[nH]c2cc(C)ccc21)C(=O)C=C(C)C | -10.7% (inactive) |
| CN(C)C=Nc1cccc2cnccc12 | 13.1% (inactive) |
| O=Nc1c(O)[nH]c2c(Cl)cccc12 | -18.2% (inactive) |
| CN(C)c1ncnc2c1ccn2CC(O)CO (stereo not given) | 3.1% (inactive) |
| O=C1NC(=O)C(=CN2C(=O)/C(=C/c3ccc([N+](=O)[O-])cc3)SC2=S)C(=O)N1 | 20.6% (inactive) |
| CC(=O)CCC(=O)c1ccoc1 | -9.55% (inactive) |
| COc1cc(CC2C(=O)NC(=O)NC2=O)ccc1OCc1ccccc1 | -21.4% (inactive) |
| O=C1NC(=O)C(CN2C(=O)/C(=C/c3cccc(O)c3)SC2=S)C(=O)N1 | -20.4% (inactive) |
| Cc1nn(C(=O)c2ccccn2)c(-c2ccccc2)c1N=Nc1ccc(S(=O)(=O)Nc2ncccn2)cc1 | 1.5% (inactive) |
| NC(N)=NC1NCC(=O)S1 (stereo not given) | 7.15% (inactive) |
| COc1ccc2c(c1)NC(c1ccccc1C(=O)O)c1cccn1-2 (stereo not given) | 23.6% (inactive) |
| CON(C)c1nc(N)c(C#N)c(C#N)c1C#N | 15% (inactive) |
| CC(C)N(C(=O)C12C3C4C1C1C2C3C41C(=O)C(C)(C)C)C(C)C (stereo not given) | 41% (inactive) |
| Cc1ccc(Nc2c3ccccc3nc3ccccc23)cc1C | 90.2% (active) |
